Test results published in ChEMBL document CHEMBL1961873, “Compounds: GSK PKIS; Assays: Nanosyn kinase panel” (2012).

Experiments:
[1] = target: Serine/threonine-protein kinase MARK2 (Homo sapiens) (UniProt Q7KZI7); settings: at 1 µM
[2] = target: PAS domain-containing serine/threonine-protein kinase (Homo sapiens) (UniProt Q96RG2); settings: at 0.1 µM
[3] = target: PAS domain-containing serine/threonine-protein kinase (Homo sapiens) (UniProt Q96RG2); settings: at 1 µM
[4] = target: Phosphorylase b kinase gamma catalytic chain, skeletal muscle/heart isoform (Homo sapiens) (UniProt Q16816); settings: at 0.1 µM
Phosphorylase b kinase gamma catalytic chain, skeletal muscle/heart isoform (Homo sapiens), sequence (Q16816 whole entry, looked up, canonical isoform): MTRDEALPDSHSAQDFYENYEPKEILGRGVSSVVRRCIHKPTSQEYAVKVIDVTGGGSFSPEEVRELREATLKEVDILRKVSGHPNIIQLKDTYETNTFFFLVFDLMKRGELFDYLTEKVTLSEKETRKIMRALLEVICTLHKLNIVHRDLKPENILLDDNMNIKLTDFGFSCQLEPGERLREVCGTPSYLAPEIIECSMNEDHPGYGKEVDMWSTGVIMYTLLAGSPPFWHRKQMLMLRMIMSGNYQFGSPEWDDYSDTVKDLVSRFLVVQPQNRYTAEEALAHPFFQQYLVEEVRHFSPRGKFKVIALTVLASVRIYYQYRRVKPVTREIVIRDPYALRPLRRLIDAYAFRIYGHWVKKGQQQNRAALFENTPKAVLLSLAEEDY

[5] = target: Phosphorylase b kinase gamma catalytic chain, skeletal muscle/heart isoform (Homo sapiens) (UniProt Q16816); settings: at 1 µM
[6] = target: T1, Phosphorylase b kinase gamma catalytic chain, liver/testis isoform (Homo sapiens) (UniProt P15735); settings: at 0.1 µM
T1 sequence (whole entry): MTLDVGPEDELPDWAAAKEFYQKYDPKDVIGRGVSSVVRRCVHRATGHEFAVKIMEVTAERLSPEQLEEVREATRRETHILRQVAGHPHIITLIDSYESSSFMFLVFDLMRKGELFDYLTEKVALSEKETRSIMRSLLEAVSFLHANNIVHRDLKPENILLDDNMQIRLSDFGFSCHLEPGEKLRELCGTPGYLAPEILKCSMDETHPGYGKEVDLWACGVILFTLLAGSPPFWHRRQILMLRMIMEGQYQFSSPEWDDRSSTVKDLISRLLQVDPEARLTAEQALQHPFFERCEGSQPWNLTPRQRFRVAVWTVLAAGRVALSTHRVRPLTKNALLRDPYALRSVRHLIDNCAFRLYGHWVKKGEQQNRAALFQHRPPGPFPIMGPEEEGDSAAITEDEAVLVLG

[7] = target: T1, Phosphorylase b kinase gamma catalytic chain, liver/testis isoform (Homo sapiens); settings: at 1 µM
[8] = target: Serine/threonine-protein kinase pim-1 (Homo sapiens) (UniProt P11309); settings: at 0.1 µM
Serine/threonine-protein kinase pim-1 (Homo sapiens), sequence (P11309 whole entry, looked up): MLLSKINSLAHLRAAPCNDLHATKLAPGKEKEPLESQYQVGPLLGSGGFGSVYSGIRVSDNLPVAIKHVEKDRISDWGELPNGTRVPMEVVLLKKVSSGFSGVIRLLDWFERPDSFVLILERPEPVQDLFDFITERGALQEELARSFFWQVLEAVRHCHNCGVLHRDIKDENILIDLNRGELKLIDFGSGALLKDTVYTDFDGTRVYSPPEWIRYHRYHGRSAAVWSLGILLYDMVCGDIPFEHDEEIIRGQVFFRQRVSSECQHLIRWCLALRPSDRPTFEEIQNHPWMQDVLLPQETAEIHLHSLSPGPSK

[9] = target: Serine/threonine-protein kinase pim-1 (Homo sapiens) (UniProt P11309); settings: at 1 µM
[10] = target: Serine/threonine-protein kinase pim-2 (Homo sapiens) (UniProt Q9P1W9); settings: at 0.1 µM
Serine/threonine-protein kinase pim-2 (Homo sapiens), sequence (Q9P1W9 whole entry, looked up): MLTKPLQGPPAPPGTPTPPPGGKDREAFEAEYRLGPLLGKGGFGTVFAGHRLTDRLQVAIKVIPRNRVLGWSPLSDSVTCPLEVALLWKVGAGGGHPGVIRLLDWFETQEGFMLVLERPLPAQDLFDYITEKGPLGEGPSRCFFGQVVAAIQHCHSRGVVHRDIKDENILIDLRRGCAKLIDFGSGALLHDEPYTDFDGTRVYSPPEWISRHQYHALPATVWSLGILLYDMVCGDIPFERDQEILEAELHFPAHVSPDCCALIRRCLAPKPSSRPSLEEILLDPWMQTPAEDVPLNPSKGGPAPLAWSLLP

[11] = target: Serine/threonine-protein kinase pim-2 (Homo sapiens) (UniProt Q9P1W9); settings: at 1 µM
[12] = target: Serine/threonine-protein kinase pim-3 (Homo sapiens) (UniProt Q86V86); settings: at 0.1 µM
[13] = target: Serine/threonine-protein kinase pim-3 (Homo sapiens) (UniProt Q86V86); settings: at 1 µM
[14] = target: T2, MAP kinase-activated protein kinase 5 (Homo sapiens) (UniProt Q8IW41); settings: at 0.1 µM
T2 sequence (whole entry): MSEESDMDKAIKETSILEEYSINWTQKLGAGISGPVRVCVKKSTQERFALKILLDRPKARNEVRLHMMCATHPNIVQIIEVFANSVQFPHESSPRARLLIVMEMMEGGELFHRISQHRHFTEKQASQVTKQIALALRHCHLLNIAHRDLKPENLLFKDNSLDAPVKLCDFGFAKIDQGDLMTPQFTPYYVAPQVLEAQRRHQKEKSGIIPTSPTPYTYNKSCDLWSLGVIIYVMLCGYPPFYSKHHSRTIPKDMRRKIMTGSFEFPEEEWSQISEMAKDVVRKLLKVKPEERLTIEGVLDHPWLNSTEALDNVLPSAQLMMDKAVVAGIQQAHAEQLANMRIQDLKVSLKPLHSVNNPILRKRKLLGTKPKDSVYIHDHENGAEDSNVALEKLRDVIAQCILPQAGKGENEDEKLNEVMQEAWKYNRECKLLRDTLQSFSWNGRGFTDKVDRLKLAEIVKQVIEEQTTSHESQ

[15] = target: T2, MAP kinase-activated protein kinase 5 (Homo sapiens); settings: at 1 µM
[16] = target: Serine/threonine-protein kinase SIK1 (Homo sapiens) (UniProt P57059); settings: at 0.1 µM
Serine/threonine-protein kinase SIK1 (Homo sapiens), sequence (P57059 whole entry): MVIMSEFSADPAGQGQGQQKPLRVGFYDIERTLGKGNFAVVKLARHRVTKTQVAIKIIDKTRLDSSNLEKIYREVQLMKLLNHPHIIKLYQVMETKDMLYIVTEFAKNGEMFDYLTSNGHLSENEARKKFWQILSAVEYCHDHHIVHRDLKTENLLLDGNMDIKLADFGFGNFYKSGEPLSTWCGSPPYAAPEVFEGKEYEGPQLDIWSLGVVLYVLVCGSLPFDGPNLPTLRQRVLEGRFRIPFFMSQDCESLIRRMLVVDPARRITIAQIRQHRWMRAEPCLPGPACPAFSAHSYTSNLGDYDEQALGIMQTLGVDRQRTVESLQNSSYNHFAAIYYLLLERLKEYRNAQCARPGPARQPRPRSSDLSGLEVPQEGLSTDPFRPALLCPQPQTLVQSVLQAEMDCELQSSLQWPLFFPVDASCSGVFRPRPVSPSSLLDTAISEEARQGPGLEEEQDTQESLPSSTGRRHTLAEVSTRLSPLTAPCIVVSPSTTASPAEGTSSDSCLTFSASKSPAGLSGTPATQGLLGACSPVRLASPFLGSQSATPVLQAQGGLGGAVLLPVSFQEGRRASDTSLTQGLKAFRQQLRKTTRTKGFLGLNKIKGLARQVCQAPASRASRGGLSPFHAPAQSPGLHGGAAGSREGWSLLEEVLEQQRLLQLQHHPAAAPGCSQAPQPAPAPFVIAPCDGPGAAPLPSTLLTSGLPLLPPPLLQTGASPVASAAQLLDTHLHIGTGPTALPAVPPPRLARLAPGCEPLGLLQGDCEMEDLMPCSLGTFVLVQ

[17] = target: Serine/threonine-protein kinase SIK1 (Homo sapiens) (UniProt P57059); settings: at 1 µM
[18] = target: Serine/threonine-protein kinase SIK2 (Homo sapiens) (UniProt Q9H0K1); settings: at 0.1 µM
Serine/threonine-protein kinase SIK2 (Homo sapiens), sequence (Q9H0K1 whole entry, looked up): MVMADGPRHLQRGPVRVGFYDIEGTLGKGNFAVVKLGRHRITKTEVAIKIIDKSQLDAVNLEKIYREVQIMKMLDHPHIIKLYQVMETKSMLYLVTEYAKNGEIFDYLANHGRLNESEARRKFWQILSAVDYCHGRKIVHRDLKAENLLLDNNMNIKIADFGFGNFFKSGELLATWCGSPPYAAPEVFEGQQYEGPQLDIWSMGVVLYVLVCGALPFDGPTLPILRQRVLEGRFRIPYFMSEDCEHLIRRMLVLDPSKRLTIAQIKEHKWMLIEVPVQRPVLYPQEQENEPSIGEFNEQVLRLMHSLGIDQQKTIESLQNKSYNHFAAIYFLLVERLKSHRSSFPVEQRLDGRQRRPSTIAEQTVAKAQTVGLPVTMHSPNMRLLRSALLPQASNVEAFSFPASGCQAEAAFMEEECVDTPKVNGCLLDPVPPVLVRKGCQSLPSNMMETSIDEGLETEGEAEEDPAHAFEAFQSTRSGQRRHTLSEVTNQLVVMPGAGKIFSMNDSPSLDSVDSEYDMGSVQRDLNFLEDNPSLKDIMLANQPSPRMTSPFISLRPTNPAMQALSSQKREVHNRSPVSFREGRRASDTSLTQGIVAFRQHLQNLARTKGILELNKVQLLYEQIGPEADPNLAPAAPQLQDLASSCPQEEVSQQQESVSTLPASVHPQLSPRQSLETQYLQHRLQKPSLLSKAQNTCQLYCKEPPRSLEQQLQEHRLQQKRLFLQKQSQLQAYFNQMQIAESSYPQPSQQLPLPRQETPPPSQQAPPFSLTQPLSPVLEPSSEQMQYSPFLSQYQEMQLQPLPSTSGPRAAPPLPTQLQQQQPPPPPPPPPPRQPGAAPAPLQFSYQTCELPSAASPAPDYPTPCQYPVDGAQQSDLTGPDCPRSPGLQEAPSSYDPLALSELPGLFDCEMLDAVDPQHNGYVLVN

[19] = target: Serine/threonine-protein kinase SIK2 (Homo sapiens) (UniProt Q9H0K1); settings: at 1 µM
[20] = target: T3, Serine/threonine-protein kinase TBK1 (Homo sapiens) (UniProt Q9UHD2); settings: at 0.1 µM;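 note: values are the mean TBK1 inhibition, taken from the GSK PKIS screening data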
T3 sequence (whole entry): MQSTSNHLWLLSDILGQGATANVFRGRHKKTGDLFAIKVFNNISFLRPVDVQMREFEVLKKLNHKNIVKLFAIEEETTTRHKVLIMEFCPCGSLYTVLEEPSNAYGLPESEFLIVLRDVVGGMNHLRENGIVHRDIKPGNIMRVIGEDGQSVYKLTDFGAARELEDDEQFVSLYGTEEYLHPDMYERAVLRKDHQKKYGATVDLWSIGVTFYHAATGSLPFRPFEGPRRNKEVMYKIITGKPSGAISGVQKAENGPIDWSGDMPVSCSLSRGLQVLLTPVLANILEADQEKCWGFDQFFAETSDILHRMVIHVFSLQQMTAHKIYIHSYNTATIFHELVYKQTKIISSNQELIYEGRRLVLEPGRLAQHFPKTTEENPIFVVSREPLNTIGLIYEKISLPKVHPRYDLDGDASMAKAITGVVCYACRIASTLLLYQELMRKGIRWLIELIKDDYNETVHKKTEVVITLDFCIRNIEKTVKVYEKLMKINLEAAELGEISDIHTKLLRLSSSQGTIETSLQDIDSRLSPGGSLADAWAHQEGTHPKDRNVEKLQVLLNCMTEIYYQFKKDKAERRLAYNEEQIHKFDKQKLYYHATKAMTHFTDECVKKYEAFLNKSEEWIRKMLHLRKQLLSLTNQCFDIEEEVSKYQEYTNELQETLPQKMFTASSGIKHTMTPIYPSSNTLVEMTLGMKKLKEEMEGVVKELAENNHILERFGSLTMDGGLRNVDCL

Serine/threonine-protein kinase MARK2 (Homo sapiens), sequence (Q7KZI7 whole entry, the tested form may be a part): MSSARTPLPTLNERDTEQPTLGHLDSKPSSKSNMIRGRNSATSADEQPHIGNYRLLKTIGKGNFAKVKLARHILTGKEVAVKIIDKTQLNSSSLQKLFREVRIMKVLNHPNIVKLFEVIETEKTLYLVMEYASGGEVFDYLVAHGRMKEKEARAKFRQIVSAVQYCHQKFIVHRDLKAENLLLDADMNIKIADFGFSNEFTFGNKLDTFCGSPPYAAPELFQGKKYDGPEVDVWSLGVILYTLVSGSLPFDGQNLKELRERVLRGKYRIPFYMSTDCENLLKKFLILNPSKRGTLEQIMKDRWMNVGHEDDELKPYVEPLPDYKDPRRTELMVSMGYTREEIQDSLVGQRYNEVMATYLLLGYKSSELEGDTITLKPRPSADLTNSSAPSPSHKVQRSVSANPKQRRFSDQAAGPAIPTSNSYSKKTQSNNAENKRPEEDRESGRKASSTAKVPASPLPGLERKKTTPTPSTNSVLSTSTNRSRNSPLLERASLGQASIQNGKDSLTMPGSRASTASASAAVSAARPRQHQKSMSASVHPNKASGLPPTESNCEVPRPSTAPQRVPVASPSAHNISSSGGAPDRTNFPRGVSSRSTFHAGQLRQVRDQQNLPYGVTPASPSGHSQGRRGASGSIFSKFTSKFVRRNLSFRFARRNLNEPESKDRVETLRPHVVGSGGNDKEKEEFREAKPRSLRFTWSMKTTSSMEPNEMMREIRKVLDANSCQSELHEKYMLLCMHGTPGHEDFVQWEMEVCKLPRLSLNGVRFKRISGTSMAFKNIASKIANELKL
PAS domain-containing serine/threonine-protein kinase (Homo sapiens), sequence (Q96RG2 whole entry, the tested form may be a part, canonical isoform): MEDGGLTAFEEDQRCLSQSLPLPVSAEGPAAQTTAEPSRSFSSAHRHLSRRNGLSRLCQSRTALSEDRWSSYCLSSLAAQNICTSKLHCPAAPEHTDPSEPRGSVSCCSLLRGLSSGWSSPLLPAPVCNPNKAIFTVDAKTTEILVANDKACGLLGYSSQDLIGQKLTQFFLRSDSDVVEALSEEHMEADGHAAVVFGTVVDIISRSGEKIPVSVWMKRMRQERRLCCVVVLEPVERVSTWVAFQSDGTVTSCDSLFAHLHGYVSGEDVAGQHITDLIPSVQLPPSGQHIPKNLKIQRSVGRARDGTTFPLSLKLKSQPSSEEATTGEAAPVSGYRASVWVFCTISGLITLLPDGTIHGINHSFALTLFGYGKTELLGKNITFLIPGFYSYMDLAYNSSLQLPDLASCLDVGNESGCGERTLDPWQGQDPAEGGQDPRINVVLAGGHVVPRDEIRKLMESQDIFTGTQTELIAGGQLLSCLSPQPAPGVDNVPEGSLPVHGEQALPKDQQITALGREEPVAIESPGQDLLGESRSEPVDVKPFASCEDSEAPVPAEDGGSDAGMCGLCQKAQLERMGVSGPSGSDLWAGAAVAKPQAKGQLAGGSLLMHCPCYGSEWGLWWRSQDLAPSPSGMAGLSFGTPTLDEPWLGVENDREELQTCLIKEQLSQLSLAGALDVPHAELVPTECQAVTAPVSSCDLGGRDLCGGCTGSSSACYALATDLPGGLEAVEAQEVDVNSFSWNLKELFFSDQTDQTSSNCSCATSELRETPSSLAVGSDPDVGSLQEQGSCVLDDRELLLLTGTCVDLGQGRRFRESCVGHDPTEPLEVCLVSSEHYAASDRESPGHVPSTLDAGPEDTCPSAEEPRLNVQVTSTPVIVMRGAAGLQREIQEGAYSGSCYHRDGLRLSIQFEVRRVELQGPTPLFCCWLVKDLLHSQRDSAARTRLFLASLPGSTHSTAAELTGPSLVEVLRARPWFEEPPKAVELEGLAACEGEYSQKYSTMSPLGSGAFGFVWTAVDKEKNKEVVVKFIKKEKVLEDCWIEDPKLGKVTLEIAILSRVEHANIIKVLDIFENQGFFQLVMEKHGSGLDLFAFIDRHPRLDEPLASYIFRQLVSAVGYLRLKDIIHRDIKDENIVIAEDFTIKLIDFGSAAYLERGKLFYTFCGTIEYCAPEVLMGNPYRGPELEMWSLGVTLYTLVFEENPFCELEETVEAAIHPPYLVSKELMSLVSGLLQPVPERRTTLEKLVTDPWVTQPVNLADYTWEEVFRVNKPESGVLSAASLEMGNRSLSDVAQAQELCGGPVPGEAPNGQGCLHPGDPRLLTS

Row | Structure (SMILES) | inhibition [1] | inhibition [2] | inhibition [3] | inhibition [4] | inhibition [5] | inhibition [6] | inhibition [7] | inhibition [8] | inhibition [9] | inhibition [10] | inhibition [11] | inhibition [12] | inhibition [13] | inhibition [14] | inhibition [15] | inhibition [16] | inhibition [17] | inhibition [18] | inhibition [19] | inhibition [20]
1 | CCn1c(-c2nonc2N)nc2c(C#CC(C)(C)O)nc(O[C@@H](CN)c3ccccc3)cc21 | 90.5% | 0.53% | 15.9% | 1.61% | 12.3% | -3.09% | -0.93% | 4.64% | 35.2% | 2.45% | 20.6% | 4.66% | 39% | -0.85% | -1.11% | -0.97% | 8.3% | -0.81% | 14.8% | 20.9%
2 | NC(=O)c1sc(-n2cnc3cc(C(F)(F)F)ccc32)cc1OCc1ccccc1Br | 2.11% | 1.33% | 0.96% | 0.3% | 5.87% | 2.5% | 3.01% | 1.18% | 1.5% | -0.35% | 1.16% | 1.55% | 2.84% | 0.86% | 0.76% | 6.45% | 1.7% | -0.18% | 3.79% | 0.98%
3 | Nc1nonc1-c1nc2cnccc2n1C1CCCCC1 | 21.9% | 1.01% | 12.9% | -3.58% | 8.25% | -4.48% | -2.24% | 29.8% | 79.2% | 5.24% | 37.5% | 11.4% | 56.9% | -0.83% | -1.13% | -4.72% | -3.76% | -6.25% | 9.23% | 3.95%
4 | NS(=O)(=O)c1ccc(N/C=C2\C(=O)Nc3ccc4ncsc4c32)cc1 | 34.6% | -0.28% | 0.4% | 15.2% | 47.6% | 7.45% | 19.8% | 1.16% | 4.82% | 0.27% | 1.21% | 0.54% | 4.12% | 2.27% | 7.16% | 2.12% | 21% | 9% | 25.8% | 10.7%
5 | CCn1c(-c2nonc2N)nc2c(C#CC(C)(C)O)ncc(OC[C@@H]3CCCN3)c21 | 51.9% | 0.57% | 7.61% | 1.02% | 2.21% | 1.45% | 1.65% | 1.6% | 7.63% | 1.1% | 7.09% | 1.81% | 10.1% | 0.11% | 0.32% | 1.03% | 4.19% | -4.09% | 6.59% | 5.1%
6 | Cc1cc(-c2ccco2)cc(C)c1/C=C/c1cncc(-c2nn[nH]n2)c1 | -0.28% | 1.32% | 1.25% | 3.4% | 4.41% | 1.33% | 1.22% | 0.14% | 1.06% | 0.57% | 1.49% | 0.12% | 1.83% | 0.41% | 0.28% | -0.49% | 6.77% | -2.65% | 0.13% | 0.36%
7 | COc1cccc(-n2ncc3c(N/N=C/c4ccncc4)ncnc32)c1 | 2.54% | 0.3% | 0.25% | 5.39% | 17.6% | 5.48% | 7.43% | 1.36% | 3.36% | 0.77% | 1.69% | 0.83% | 4.38% | 1.56% | 3.04% | 4.22% | 27.9% | 15.4% | 54% | 3.12%
